Whole data set: some 59,000 sequences, median the read-out near -0.00055, cut for the lowest 2% near -2. Only a selection was taken, and the lowest values are over-represented in it overall.

The nature of the assay: Identification of proteins required for the processing of the EWS-FLI1 nascent transcript.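 Note: robust z of luciferase light less the median z of siRNAs with the same seed.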 The conditions noted are these: TC32 Ewing sarcoma NR0B1-luc vs CMV-luc (EWS-FLI1 target promoter against control promoter), 48 h; screened at 20 nM (by protocol). On the procedure:
Ewing sarcoma (ES) cells depend on the EWS-FLI1 fusion transcription factor for cell survival. Using an assay of EWS-FLI1 activity and genome-wide siRNA screening we have identified proteins required for the processing of the EWS-FLI1 nascent transcript. Parallel genome-wide siRNA-mediated RNAi screens were conducted in Ewing sarcoma TC32 cell lines expressing a luciferase (luc) reporter protein driven by either the promoter of the EWS-FLI1 target gene NR0B1 (TC32-NR0B1-luc) or the CMV promoter (TC32-CMV-luc). Luciferase activity was assessed 48 hours post siRNA-transfection.
Twenty microl of serum-free media containing Lipofectamine RNAiMax (0.05 microl) was added to wells containing siRNA (0.8 pmol). Lipid and siRNA were allowed to complex for 45 min at ambient temperature before addition of 600 cells in RPMI-1640, 20% FBS to yield final transfection mixtures containing 20 nM siRNA in RPMI-1640, 10% FBS. Luciferase expression was measured using OneGlo (Promega, Madison, WI). The genome-wide screening campaign was conducted using Ambion's human genome library version 4.1 (Ambion, Austin TX). This library targets approximately 21000 human genes, three siRNAs per gene. Each siRNA is arrayed in an individual well of a 384-well plate. Parallel transfections were conducted in TC32-NR0B1-luc and TC32-CMV-luc cell lines and luciferase expression (OneGlo, Promega) was assayed 48 h later on a PerkinElmer Envision 2104 Multilabel plate reader (PerkinElmer, Waltham, MA). Qiagen's AllStars Negative control was incorporated on all screening plates for normalization (16 wells per plate). Qiagen, Germantown, MDsiGL4 was incorporated as a positive transfection control (16 wells per plate) on all plates. […] The raw luciferase data for the NR0B1- and CMV-luc screens were normalized and z-score-MAD transformed using standard methods (Chung et al., 2008). The miRNA-like seed sequence of every siRNA was determined and the median z-score for all siRNA sequences with the same seed sequence was calculated. This z-score was subtracted from the z-score associated with each siRNA with that seed sequence to generate a seed-adjusted z-score value (Z) that was used when the results for the three siRNAs corresponding to each gene were compared (Marine et al., 2012)
Regarding UCUGCGGAAACUUUGGUGG against CDH11, the seed-corrected z-score worked out at -0.023. Then AUAGAUACAGGUGAUGCAG against EGLN2, with 1.45; and UUCCUUCCUACUCAGGGUC against S100A5, with -2.25; and UUCUGUGCUACUUUGUGCU against SSR3, with 1.19. Then UUAAAGACUUCAUAAAAGC against SLC25A3, with -0.603; and UGACGUACCAGCACUGCGU against ADM2, with -13.6. In the case of UCAAUGCCUCUGAUUGUUG against SPATA31D5P, the seed-corrected z-score is -1.51.

Turning to UUAGGUAACGGAAACGGGC against LDHC, the seed-corrected z-score is 0.562. Then AGUCAUAUCAUUUAUAGUG against FOXQ1, with -0.473.

GUCUCUGGUACCUGUGUGC against LOC440300 came in with a seed-corrected z-score of -0.25.

Take UAGUCGAUUAAACAGAGCC against RBPJ: the seed-corrected z-score is 0.0342.

UUAAGUAUUGGAUUUCAUA against DEFB116 displayed a seed-corrected z-score of 0.226.

In the case of UUUGGGUCGUUGUACAUCU against AGBL4, the seed-corrected z-score is -2.02. The result for UCACCUUCCGCUUCGACUU against FAM181B reads 2.19; that for UAUGAAGAGGAGACCAACC against PSMD10, -0.0551.

Take UUGUAGACGAGCUGGAUGC against ADAMTSL5: the seed-corrected z-score is -0.759. Then AUAGUUGCGGAUGAAGUCU against KAZN, with -3.51; and UUCCGGUCAUAAUUCAGCC against PPFIA4, with -0.228.

In the case of UUGCGAACAUUGCCUGUGC against MEP1A, the seed-corrected z-score amounted to 0.216.

On to UUACUUUCUUCAACCAAAG against TRMT6, for which the seed-corrected z-score was 0.527. Then UUAUCAAUUAGAGGAUAAC against B3GALNT1, with 0.214. With UCGGUGUAAGGUGUCCAUG against POU2AF1, the seed-corrected z-score was -0.0736. Turning to UUACGUAUGCACCAUUUGC against SLC35D1, the seed-corrected z-score was 0.196. Then UGAAGGUUCAGAGUGCAAC against ISG20L2, with -0.949. The result for UUUUGUGCCUGUGCCCUUG against SBK1 reads -0.47; that for UUAGUGUGAAUAGUGAUUU against PODXL, 0.827; that for UCUUUGAGAAUGUCAAGCU against TIMM44, 0.11. Then AAAACGAUCAAAAUCUGUC against RPL14, with -2.5; and UCUGUUCCAAGGCACUAUC against NFE4, with 0.0636. Consider UUCUCAUCGAGCCUGAAGU against FAM187B, for which the seed-corrected z-score came to 1.36. The result for ACUGUUGUCACUGCGGUGG against GPR20 reads -0.419; that for UUGUUCUAAAGUAUCCUCC against NDC80, -2.14. Sequence UAUGGGCCGUGGACUCUCA against TPSAB1 had a seed-corrected z-score of -0.127. Then AAAUCGAUAAUCACUUAGG against ZNHIT6, with 0.142; and UUUCAAUCCUGUAAGGGUC against CDC23, with 0.07; and UUUGGAGCUUGGGAAUUGC against ARHGAP27, with -0.993. Then UAGUUGUCCAACAUUGGUU against ZNF99, with -3.24; and AUCUGGACCACUAUUUCUU against RSPH9, with 0.909; and UCUCCUUUUAGCAUGAUCC against SNRPE, with -2.15.

UCUCUGUACCCAACUCCGC against ZNF212 came in with a seed-corrected z-score of -0.31.

UGAAGGGAUAGUUUCUCUG against FZD10-AS1 displayed a seed-corrected z-score of -0.829. Then UCUUUGUACGCAUCAAGUG against NPY1R, with -0.0164.

Turning to UCUAGGCUCAGGAAGUUCU against AP5S1, the seed-corrected z-score is -1.09. Then UACGAUGUCACCUAUAUUG against CSMD2, with -0.00124. As to UCUAGAGUUAGGGUAUCUG against ARMC5, the seed-corrected z-score amounted to 0.117. Then UCAAUGCUCAGGGAACUGC against C1orf216, with 2.53. Then AAAGCUUCCCUCAACUUGC against TAS2R9, with -0.00509; and UAGAGGACCUUCAUGUUGU against THY1, with 0.624.

The sequence UAUGAUCGAACUUUUUGAG against RSG1 showed a seed-corrected z-score of -2.03. The result for UUGACAGCAAUCACAGUGG against AWAT2 reads 0.583; that for UAGGUCGAAAGAACUCAGC against PEX3, -0.0828. Then AACCGGAUUAAGGAAAGUG against BTBD1, with -0.375. Then UUGACUAUAAGUAAGUCUC against STXBP5, with -2.91.

In turn, UCAUGUAAUCUAGCGAUCG against ENTHD1 returned a seed-corrected z-score of 0.768. The result for UCAGCUGCACUUUCAGUAG against GOLGA8J reads -1.61. The result for AUUCCGACCAUGGUAAAUG against NAAA reads 0.829. The result for AUAGAUAUGUUCACAAGUG against UNC119B reads 0.327.

Regarding UCUUCGUUCUUGUCGAUCU against MED15, the seed-corrected z-score amounted to 2.07. With UUCCUCGUAGGUCCACUCG against ARID3C, the seed-corrected z-score was -0.393. Then UUCAGGGCAUUUAAAGGGC against ZNF629, with -0.898; and UCAAUUCCCAGGGUAAAGG against PIGN, with -2.84. UAGGUAAUAAUUCACAAUG against CCL19 gave a seed-corrected z-score of -0.226. Then AGACCAUCCCACGAAAUGC against PEBP1, with -1.22. Then UCUGCGUUCUGAUUGGUGG against ANKRD55, with -4.59; and UACUCUGUUAGGAAGACCG against TECR, with 0.271; and UUCGGUCUCAGGACUAUUG against KAT6A, with 0.686. Regarding AAAGCGACAUUGUUUGACC against COPB2, the seed-corrected z-score is -2.18.

For the sequence UUGCAUGCAAUGGUGAGGC against S100A10, the seed-corrected z-score turned out to be -1.4. The result for UUGCUAUUCCUCCUGGUAG against IRF2BP2 reads -0.0854; that for AAACAGACCACCUCGUAGG against MTUS2-AS1, 0.795; that for AACAGGCUCAGGGAUAUUG against MORN2, -1.84. The result for AGUGGAGUUAGAUAGUUGG against KDM6A reads -4.37; that for AAAGCUCUUCUAAUGAUAG against CMPK2, 1.05.

Turning to UUCCGGAUCAGAUCAUGGG against FAM118A, the seed-corrected z-score is -0.123.

Sequence UCUUCUUAGACCUUUCGGG against PRPF38A returned a seed-corrected z-score of -2.28. Then AACGUGUAGAUCUUCAUGA against UBXN6, with -1.15; and UUGUUACUAAGAUCAACAG against PIWIL4, with -0.273. In turn, UGUCUUGUAGAUUUCCACC against TATDN1 gave a seed-corrected z-score of -0.0339. Take ACUCCAAUCAGUACAGUCC against NUP210L: the seed-corrected z-score was -0.264. Then UCCCAGUUGUGGAUGAUCC against PLEKHM1, with -0.204; and UUGGGCACAUGCUCUAAGG against SUN2, with 1.57.

The sequence UAUCUGGUAUGCUACGUCC against CCDC7 returned a seed-corrected z-score of 0.683. For UACAGUACAAGUAUGAGCU against CYB561D2, the seed-corrected z-score was -1.33. In turn, UCUGCUUGGAAAUAUCUCG against GRSF1 had a seed-corrected z-score of -4.11.

UUAAGUCUAGGGCAAAUUC against OGFOD1 came in with a seed-corrected z-score of 0.0394. The result for UAUAUGUCUCGCAUUUGCC against TRE17 reads -1.17; that for UCAGUAUCCAGGUCAGUGC against LEMD2, 0.794. For the sequence AACUGGUUCAUCAGUGUCC against WDR89, the seed-corrected z-score was -2. For the sequence UCUGCGGUUACUCUCCAUC against TLX1, the seed-corrected z-score is -0.0327. Then UUUCGGUUUCCACUUUUCC against NIPAL3, with 0.547. The result for CAAGUUUUUAUUAUCCUGC against EPHA10 reads -0.0524; that for AUCCAUCAAAGCGAUAUUC against GBE1, -1.06; that for UUCCGGGCAGCAAUAAUGG against PGM5, -0.0662.

In the case of UACACUCUAAGAGCUCUUC against BCAT1, the seed-corrected z-score amounted to 1.4. The result for UCACGGUCAACAAAGUAGG against BRINP1 reads -2.87; that for UGACGUACAGGUUAGCAUC against ELAVL3, 0.583.

As for UUCUUAUCAAGAAUAGUCC against PTER, the seed-corrected z-score was -0.285. On to UUCCCUUUCACGUCCAUGU against WFIKKN2, for which the seed-corrected z-score is -0.0396. The result for UGGUUGAUUAGUAAAGCAC against C10orf113 reads -0.339. AUACCUGCUAAUGUCAUCC against ERCC6 displayed a seed-corrected z-score of -3.8. The result for UUCCCGUUCAUUUUGCAAC against ASZ1 reads -0.283; that for UACUUUGCGACCAUUUAGG against PABPC3, -1.3. Then UUCGAUAUUAGGGUAGCGG against SNRNP200, with -1.21.

For AAAGGGACACUGAUUCAGU against TRAM1, the seed-corrected z-score was -2.59. Then AAAUCGUUCAAUUACAUCC against ADAM17, with 0.501; and AUGAGUUUAAAGUACAAAG against TBC1D3G, with -0.961; and UUGGUCUGUAGUACUGUUC against SNX27, with -2.17. Then AAAUAGUUCUCAGUCAUUC against RBM38, with 0.473; and UGGUUUGUCAGCGGGAUUC against MINK1, with -2.53; and UCUUUAUCAAAUCUGAGUG against FANCC, with 0.127. As for UGACAUGUCCUCAACAUCA against TMEM91, the seed-corrected z-score is -1.41. The result for UGAGUUUCGAGAGCACAGU against MID1IP1 reads -3.02; that for UAAAGUACUGUCGUCAAUG against STOX2, -2.26; that for UCCGAGAUGAGGUAUUAGG against PPIP5K2, 0.207. Take UCCUUGACCAGAAAUCUCA against TRIM31: the seed-corrected z-score came out at -0.472.

In turn, UACUGAACACUGGAAAUUC against FGFBP2 registered a seed-corrected z-score of 1.53. The sequence UUAAUUCUAUUCGAUCAUC against MNS1 displayed a seed-corrected z-score of 0.033. Then AGCUGUAGCACCAUCAACG against OR7G3, with -1.26; and ACUGGAGAUAGUGCUGUUG against SUN2, with -4.61; and UUCUCCUUCACAUACCGGC against CLK3, with 0.176. The result for UAGGGUUGGACUUUUUGUC against CYB5R3 reads 0.597; that for UUUUCAUUUACGGAACCCG against SMOC2, 0.202. The result for UUCUUGAAAAGGCAACAGU against POC1A reads 0.91. UUGCCGUAGACAGCAUGGG against GPR173 came in with a seed-corrected z-score of -0.733. The sequence UCUUUGUUCCAUCAUGACC against NDUFAF7 came in with a seed-corrected z-score of 0.211. AAACUGCUCGCUGUCAUUC against NCDN: the seed-corrected z-score is -2.2. The sequence UAGCCCUCACCAUAGAUGC against SYNGR2 had a seed-corrected z-score of 0.181. Turning to UCUCGUAUGAUAUAAUCUC against HCN1, the seed-corrected z-score is 0.749. For the sequence CAAGUCAUGCCAGCACUGG against LOC645852, the seed-corrected z-score was 0.383. The result for UUACGGUACUUGGUCUCGC against NRAP reads -1.11; that for AAACUGACCAUUCACUACC against DCAF12, -10.7; that for UAUCAUAUGAUGCAUAAGC against ANGPTL5, 0.711. The result for UUUUCAUAGAGGAUGAUCU against CRYBB2 reads 1.03.

The record behind these values is PubChem BioAssay AID1159506 (National Center for Advancing Translational Sciences (NCATS), 2015).
